SMN2 splice up = qHTS Assay for Enhancers of SMN2 Splice Variant Expression; Potency, µM (doses to about 46.1 µM), inactives show top-dose activity change, positive = activation, actives largely listed as activators; actives 2.8% (n = 210,000); HEK293 SMN2-luciferase splicing reporter, luminescence, 30-36 h; further: % of control where 0% means no effect; nearly all actives have a fitted effect of over 55% in size
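HEK293 cells carry an SMN2 […]–luciferase reporter in which exon 7 inclusion puts luciferase in frame. Cells were plated 10-12 h before compound addition, then incubated 30-36 h at 37C. ONE-Glo luminescence was read; sodium butyrate at 4.5 mM final served as control.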
NPC1 prom act = qHTS Assay for NPC1 Promoter Activators; Huh7 NPC1 promoter luciferase reporter, 24 h; Potency, µM (titrated, usually from 9.22 µM), without a hit: at the top dose activation, actives largely listed as activators; actives 2.4% (n = 320,000); further: % of control where 0% means no effect; nearly all actives have a fitted effect of over 60% in size
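Quantitative HTS used a cell-based reporter: Huh7 cells stably bearing the NPC1 promoter upstream of luciferase were treated with compounds for 24 h, and promoter activation was read as luminescence.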
FLuc modulator = qHTS profiling assay for firefly luciferase inhibitor/activator using purifed enzyme and Km concentrations of substrates (counterscreen for miR-21 project); Luciferin 4-monooxygenase (Photinus pyralis), P08659; purified FLuc, Km substrates, luminescence inhibition; Potency, µM (highest dose often 57.5 µM), without a hit: at the highest dose activity change, negative = inhibition, usual class: inhibitors; actives 6.9% (n = 360,000);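 further: plate controls were vehicle for no effect and reference inhibitor for full effect; nearly all actives have a fitted effect of over 55% in size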
Target sequence (P08659 whole entry, looked up): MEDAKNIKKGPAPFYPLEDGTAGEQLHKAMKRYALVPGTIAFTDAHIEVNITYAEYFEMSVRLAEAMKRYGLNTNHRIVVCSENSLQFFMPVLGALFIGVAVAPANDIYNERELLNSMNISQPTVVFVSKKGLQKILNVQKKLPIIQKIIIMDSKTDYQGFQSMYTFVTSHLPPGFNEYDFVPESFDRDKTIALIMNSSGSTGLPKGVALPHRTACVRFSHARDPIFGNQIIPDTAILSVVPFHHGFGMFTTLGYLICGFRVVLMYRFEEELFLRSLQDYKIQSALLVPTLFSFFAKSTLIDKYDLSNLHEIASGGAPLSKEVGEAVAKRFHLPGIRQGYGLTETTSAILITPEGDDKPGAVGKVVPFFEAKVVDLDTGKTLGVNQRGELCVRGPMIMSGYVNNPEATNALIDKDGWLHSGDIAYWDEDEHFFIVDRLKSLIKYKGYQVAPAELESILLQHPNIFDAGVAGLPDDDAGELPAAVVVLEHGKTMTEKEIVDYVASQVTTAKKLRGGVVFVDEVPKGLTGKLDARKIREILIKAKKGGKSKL
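Purified P. pyralis luciferase, 10 nM final, with Km-level 10 uM D-luciferin and 10 uM ATP in 50 mM Tris acetate pH 7.5, 10 mM Mg acetate, 0.01% Tween-20, 0.05% BSA; 6-point qHTS titration about 60 µM downward; luminescence read.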
Rab9 prom act = qHTS Assay for Rab9 Promoter Activators; actives 2.8% (n = 320,000); Potency, µM (top dose mostly 9.22 µM), without a hit: at the highest dose activation, negative = inhibition, usual class: activators; Huh7 Rab9 promoter-luciferase reporter, luminescence, 24 h; further: % of control where 0% means no effect; nearly all actives have a fitted effect of over 60% in size
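Stable Rab9-luc Huh7, 1500 cells/well, 2 h settle; cmpd in DMSO, 24 h, 37 °C/5% CO2; luciferase reagent 10 min RT; luminescence.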
KinaseGlo FLuc = Counterscreen for Luciferase (Kinase-Glo TM) Inhibition; Luciferin 4-monooxygenase (Photuris pensylvanica), Q27757; Kinase-Glo luciferase, ATP luminescence, 8 min; Potency, µM (top dose mostly 38.3 µM), inactives show at the top dose activity change, negative = inhibition, most hits filed as inhibitors; actives 0.28% (n = 200,000); AID 1379, 2008; further: on the % scale 0 is the no-effect control and ±100 the full control effect; nearly all actives have a fitted effect of over 60% in size
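Luminescence was the read-out, taken after 8-minute incubation at ambient temperature. Luciferase turned over luciferin with 10 uM ATP in imidazole pH 7.2 buffer containing KCl, MgCl2, Tween 20 and BSA.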
ELG1 genotox = qHTS screen for small molecules that induce genotoxicity in human embryonic kidney (HEK293T) cells expressing luciferase-tagged ELG1; HEK293T ELG1-luciferase reporter, luminescence, 16 h; Potency, µM (series often up to 46 µM), for the others: at the top dose activity change, positive = activation, most hits filed as activators; AID 504466, 2011; actives 1.3% (n = 330,000); further: % of control where 0% means no effect; nearly all actives have a fitted effect of over 60% in size
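16 hr compound incubation (37 °C, 5% CO2) of HEK293T cells carrying luciferase-tagged ELG1; luciferase then measured by ONE-Glo luminescence after 30 min at RT.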
* = called active by the depositor; ? = inconclusive; . = not tested or not shown; [ ] = another dose, or the depositor's remark. A selection: hits, their analogues and other compounds. The true share with any hit is near 7.3%. The call rests on the fitted dose curve; in most records, active means well fitted curve in the direction sought with a large enough effect; inconclusive means small, poorly fitted or top-dose-only effect, or another doubt; inactive means no such curve, though single readings can be large; an effect the other way counts as inactive or inconclusive. Potency means the concentration at half of the fitted maximal effect.

SMILES | SMN2 splice up | NPC1 prom act | FLuc modulator | Rab9 prom act | KinaseGlo FLuc | ELG1 genotox
Cc1ccc(NC(=O)c2ccccc2OCC(=O)Nc2ccccc2F)cc1S(=O)(=O)N(C)C | . | 8% | 7.6µM* | 19% | . | 0%
O=C1C(C=NCc2ccccn2)=C(O)c2ccccc21 | 5.6µM* | 2.2µM* | 12µM* | 4µM* | -5% | ?
CC(C)N(Cc1ccccc1)C(=O)Cn1ncc2c([nH]c3ccccc32)c1=O | . | . | 1% | . | . | .
c1ccc(-c2nnc(-c3ccco3)o2)cc1 | . | 3.2µM* | 21µM* | 3.2µM* | ? | 2.1µM*
CCC1CCCCN1C(=O)CSc1nc(-c2ccc(OC)cc2)cc(C(F)(F)F)n1 (centres undefined) | -16% | . | -5% | . | . | .
O=C(Nc1ccc2c(c1)CCC2)c1ccc(F)c(S(=O)(=O)N2CCOCC2)c1 | -9%[1.84 µM] | 28% | ? | ? | -4% | 6%
COc1ccccc1Nc1cc(C(=O)N2CCc3ccccc3C2)c2ccccc2n1 | -4% | 1% | ? | 10% | 2% | -14%
C(=N\Nc1ccc2ccccc2n1)/c1ccc2c(c1)OCCO2 | -77% | -23% | 0.067µM* | -20% | ? | ?
CC(=O)c1sc(N/N=C\c2cccc(Br)c2)nc1C | ? | -3% | 11µM* | 18% | -4% | 6%
O=C(Nc1ccc2c(c1)OCO2)c1noc2c1CCCC2 | . | 0.79µM* | 1.5µM* | 0.63µM* | . | 0.65µM*
CC(C)c1ccc2oc(-c3ccc(Cl)c(NC(=O)Cc4ccccc4)c3)nc2c1 | 12% | . | 4.3µM* | . | . | .
CCSc1nnc(-c2c[nH]c3ccccc23)o1 | . | 3.2µM* | 19µM* | 4µM* | . | ?
CCCCCCOC(=O)c1ccc(N)cc1 | . | ? | 11µM* | ? | . | ?
CN(C)c1ccc(-c2nc(NCc3cccnc3)c3ccccc3n2)cc1 | -89% | . | . | . | -14% | .
CCOC(=O)N/N=C\c1ccc(OC/C=C/c2ccccc2)c(OC)c1 | . | 3% | 12µM* | 8% | . | -6%
Cc1ccc(S(=O)(=O)N/N=C/c2ccc(O)c(O)c2)cc1[N+](=O)[O-] | -3% | -1% | -31% | 1% | 0% | 9%
Cc1ccc(CSC2=Nc3ccccc3C3=NC(CC(=O)NC4CCCCC4)C(=O)N23)cc1 (centres undefined) | . | . | 2% | . | . | .
COc1ccccc1NC(=O)CCc1nc2ccccc2s1 | 4% | -3% | -2% | 10% | -1% | 0%
COC(=O)c1c(C)nn(-c2ccc(F)cc2)c1-n1cccc1 | -2% | . | 3% | . | . | .
CC(C)c1ccc(NC(=O)c2cccc(Br)c2)cc1 | 14µM* | 1.4µM* | 3µM* | 0.71µM* | -9% | 21µM*
CCOc1ccc(-c2cc(C(=O)N3CCN(c4ccc(C)cc4)C(C)C3)c3ccccc3n2)cc1 (centres undefined) | . | . | 4.8µM* | . | . | .
Cc1cc([N+](=O)[O-])ccc1NC(=O)/C=C/c1cccs1 | 16µM* | ? | ? | ? | -1% | 22%
CC(=O)CCc1ccc(OCCCOc2cccc3cccnc23)cc1 | . | 5% | 21µM* | 0% | . | 3%
CC(=O)c1ccc(NC(=O)/C=C/c2ccc(C)o2)cc1 | 13µM* | . | 7.6µM* | . | . | .
CC(=O)c1ccc(NC(=O)c2ccc(N3CCCC3=O)cc2)cc1 | . | 1% | -12% | -1% | . | 2%
SMILES | SMN2 splice up | NPC1 prom act | FLuc modulator | Rab9 prom act | KinaseGlo FLuc | ELG1 genotox
COC(=O)c1c(SC)nc2ccccc2c1OCc1ccccc1C | . | . | -2% | . | . | .
CCOC(=O)Cc1csc(N/N=C/c2ccc(Cl)cc2)n1 | . | 13% | ? | 15% | . | 5%
Cc1ccc(S(=O)(=O)N2CCc3nc(-c4ccccc4)c4c(c3C2)CO[C@@H](C)C4)cc1 | 1%[9.22 µM] | . | . | . | -3%[7.66 µM] | .
Cc1c(C)n(Cc2ccc(F)cc2)c2ccc(C(=O)Nc3ccc(Cl)cc3)cc12 | . | . | -1% | . | . | .
COc1cccc(-c2csc(NC(=O)C3CC3)n2)c1 | 25% | ? | 11µM* | ? | 1% | 12µM*
CCCc1nn(C)c(C(=O)Nc2cccc(Cl)c2)c1Cl | -22% | 26% | 21µM* | ? | -5% | ?
COc1ccc(/C=C2\N=C(c3c(-c4ccccc4)noc3C)OC2=O)cc1OC | 0% | -3% | 0% | 1% | -3% | 2%
C/C=C(\C)C(=O)C[Si](C)(C)c1ccccc1 | 18% | . | . | . | -1% | .
O=C(Nc1ccc([N+](=O)[O-])cn1)c1cccnc1 | . | 0% | -3% | -6% | . | 2%
O=C(Cc1cn2ccsc2n1)OCc1ccccc1 | 23% | 8% | -28% | 15% | -2% | ?
CCOC(=O)C(C(=O)Nc1nc2ccccc2s1)C1CCCCC1 (centres undefined) | -20% | 4% | -1% | 2% | 7% | -1%
COCCn1c(C)cc(C(=O)CN2C(=O)NC3(CCCCCCC3)C2=O)c1C | ? | 3.2µM* | 15µM* | 4µM* | -3% | ?
C/C(=N\NC(=O)c1cc(-c2cccc(OC(C)C)c2)nc2ccccc12)c1cccnc1 | . | 24% | 0.6µM* | ? | . | 3%
Cc1csc(NC(=O)c2ccc[nH]c2=O)n1 | . | 4µM* | 17µM* | 3.5µM* | . | 16µM*
CC(=O)Cn1ncc(Br)c(Br)c1=O | -108% | -41% | 8% | -43% | -3% | -21%
CN1C2CCC1/C(=C/c1cccn1C)C(=O)/C2=C\c1cccn1C | -50% | -2% | 1% | -1% | -5% | -10%
CCC/C(C)=C/c1ccc(CC)cn1 | . | 1% | 9.5µM* | 0% | . | 0%
Cc1ccc(C(=O)c2cn(Cc3cccc(Cl)c3)c3nc(C)ccc3c2=O)cc1 | 0% | . | -6% | . | . | .
CC1(OC(=O)c2cnc3ccccc3n2)C(=O)C=C2C=C3CCCN3C=C2C1=O (centres undefined) | -1%[9.22 µM] | . | . | . | -11%[7.66 µM] | .
COc1cccc(NC(=O)C(C)n2c(=O)cc(C(F)(F)F)c3c(C)nn(C)c32)c1 (centres undefined) | . | . | -3% | . | . | .
COc1cccc(OCc2cc(C(=O)N(C)Cc3nccn3C)no2)c1 | . | 2.8µM* | 19µM* | 1.8µM* | . | ?
COc1ccc(NC(=O)c2ccc3nc[nH]c3c2)cc1 | . | ? | ? | ? | . | 22%
COc1cc(-c2nnc(CSc3nnc(Nc4ccc(C(C)C)cc4)s3)o2)cc(OC)c1OC | ? | 5% | 5.4µM* | 15% | -1% | 0%

Screening results as filed in PubChem.
